Data published in PubChem BioAssay.

assay: A549 cell viability effects, profiling panel, calcein-AM fluorescence, 48 h, basal (AID 1162); conditions: higher = more signal; note: test concentration not given here

Structure (SMILES) | z-score
CN(C)C(=O)[C@@]1(CCS(=O)(=O)c2ccccc2)N=C(c2ccc(OCCCO)cc2)O[C@H]1c1ccccc1CN=[N+]=[N-] | 1.29
Cc1ccc(S[C@]2(C(=O)NCc3ccccc3)CC(=O)N(C3Cc4ccccc4C3)[C@@H]2c2ccc(CO)cc2I)cc1 | 1.38
C=C(C)[C@@H]1CC=C(C(O)C2C=CC3C(=O)N(C4CCCCC4)C(=O)C3N2Nc2ccc(OC)cc2)CC1 (stereo not given in full) | -0.447
CC(C)(C)N1CC=CC23O[C@@H]4C=CCCOC(=O)C4[C@H]2C(=O)N(CCCO)[C@@H]3C1=O (stereo not given in full) | 0.28
CN(C)C(=O)[C@]1(Cc2ccccc2N=[N+]=[N-])N=C(c2ccc(OCCCO)cc2)O[C@@H]1c1ccccc1CN=[N+]=[N-] | -0.409
COC(=O)[C@@]1(Cc2ccc(OC)cc2)[C@H]2c3cc(C(=O)N4CCCC4)n(Cc4ccc(C)o4)c3C[C@H]2CN1C(=O)c1ccccc1 | -3.86
[N-]=[N+]=NCc1ccccc1C[C@]1(C(=O)NCCN2CCOCC2)N=C(c2ccc(OCCCO)cc2)O[C@H]1c1ccccc1 | 0.112
CCCCCCC#C[Si](O[C@H](c1ccccc1)c1cn(Cc2cccc(Cl)c2)nn1)(C(C)C)C(C)C | 1.11
COCCOC(=O)N1C(=O)[C@@]2(c3cc(C#CC4(O)CCCCCC4)ccc31)[C@H](C(=O)N1CCN(c3ncccn3)CC1)[C@H]1C(=O)O[C@H](c3ccccc3)[C@H](c3ccccc3)N1[C@@H]2c1ccc(O)cc1 | 1.09
COc1ccc(C(=O)Nc2ccc3c(c2)[C@]2(O[C@@H](CCO)[C@H]([Si](C)(C)c4ccc(OC)cc4)[C@H]2C)C(=O)N3Cc2ccccc2)cc1 | -1.34
